Pf apPOL inh: Pf-apPOL DNA polymerase inhibition; Recombinant Pf-apPOL, molecular beacon fluorescence, 1.5 h; inhibition, % at 10 µM; 0.25% of 210,000 active; AID 1794808
mHTT-CaM PPI inh: mHTT-calmodulin interaction abrogation; 3.6% of 190,000 active; inhibition, % at 15 µM; AlphaScreen His-mHTT/GST-CaM binding, luminescence; P42858
Target sequence (P42858 whole entry, looked up, change not shown): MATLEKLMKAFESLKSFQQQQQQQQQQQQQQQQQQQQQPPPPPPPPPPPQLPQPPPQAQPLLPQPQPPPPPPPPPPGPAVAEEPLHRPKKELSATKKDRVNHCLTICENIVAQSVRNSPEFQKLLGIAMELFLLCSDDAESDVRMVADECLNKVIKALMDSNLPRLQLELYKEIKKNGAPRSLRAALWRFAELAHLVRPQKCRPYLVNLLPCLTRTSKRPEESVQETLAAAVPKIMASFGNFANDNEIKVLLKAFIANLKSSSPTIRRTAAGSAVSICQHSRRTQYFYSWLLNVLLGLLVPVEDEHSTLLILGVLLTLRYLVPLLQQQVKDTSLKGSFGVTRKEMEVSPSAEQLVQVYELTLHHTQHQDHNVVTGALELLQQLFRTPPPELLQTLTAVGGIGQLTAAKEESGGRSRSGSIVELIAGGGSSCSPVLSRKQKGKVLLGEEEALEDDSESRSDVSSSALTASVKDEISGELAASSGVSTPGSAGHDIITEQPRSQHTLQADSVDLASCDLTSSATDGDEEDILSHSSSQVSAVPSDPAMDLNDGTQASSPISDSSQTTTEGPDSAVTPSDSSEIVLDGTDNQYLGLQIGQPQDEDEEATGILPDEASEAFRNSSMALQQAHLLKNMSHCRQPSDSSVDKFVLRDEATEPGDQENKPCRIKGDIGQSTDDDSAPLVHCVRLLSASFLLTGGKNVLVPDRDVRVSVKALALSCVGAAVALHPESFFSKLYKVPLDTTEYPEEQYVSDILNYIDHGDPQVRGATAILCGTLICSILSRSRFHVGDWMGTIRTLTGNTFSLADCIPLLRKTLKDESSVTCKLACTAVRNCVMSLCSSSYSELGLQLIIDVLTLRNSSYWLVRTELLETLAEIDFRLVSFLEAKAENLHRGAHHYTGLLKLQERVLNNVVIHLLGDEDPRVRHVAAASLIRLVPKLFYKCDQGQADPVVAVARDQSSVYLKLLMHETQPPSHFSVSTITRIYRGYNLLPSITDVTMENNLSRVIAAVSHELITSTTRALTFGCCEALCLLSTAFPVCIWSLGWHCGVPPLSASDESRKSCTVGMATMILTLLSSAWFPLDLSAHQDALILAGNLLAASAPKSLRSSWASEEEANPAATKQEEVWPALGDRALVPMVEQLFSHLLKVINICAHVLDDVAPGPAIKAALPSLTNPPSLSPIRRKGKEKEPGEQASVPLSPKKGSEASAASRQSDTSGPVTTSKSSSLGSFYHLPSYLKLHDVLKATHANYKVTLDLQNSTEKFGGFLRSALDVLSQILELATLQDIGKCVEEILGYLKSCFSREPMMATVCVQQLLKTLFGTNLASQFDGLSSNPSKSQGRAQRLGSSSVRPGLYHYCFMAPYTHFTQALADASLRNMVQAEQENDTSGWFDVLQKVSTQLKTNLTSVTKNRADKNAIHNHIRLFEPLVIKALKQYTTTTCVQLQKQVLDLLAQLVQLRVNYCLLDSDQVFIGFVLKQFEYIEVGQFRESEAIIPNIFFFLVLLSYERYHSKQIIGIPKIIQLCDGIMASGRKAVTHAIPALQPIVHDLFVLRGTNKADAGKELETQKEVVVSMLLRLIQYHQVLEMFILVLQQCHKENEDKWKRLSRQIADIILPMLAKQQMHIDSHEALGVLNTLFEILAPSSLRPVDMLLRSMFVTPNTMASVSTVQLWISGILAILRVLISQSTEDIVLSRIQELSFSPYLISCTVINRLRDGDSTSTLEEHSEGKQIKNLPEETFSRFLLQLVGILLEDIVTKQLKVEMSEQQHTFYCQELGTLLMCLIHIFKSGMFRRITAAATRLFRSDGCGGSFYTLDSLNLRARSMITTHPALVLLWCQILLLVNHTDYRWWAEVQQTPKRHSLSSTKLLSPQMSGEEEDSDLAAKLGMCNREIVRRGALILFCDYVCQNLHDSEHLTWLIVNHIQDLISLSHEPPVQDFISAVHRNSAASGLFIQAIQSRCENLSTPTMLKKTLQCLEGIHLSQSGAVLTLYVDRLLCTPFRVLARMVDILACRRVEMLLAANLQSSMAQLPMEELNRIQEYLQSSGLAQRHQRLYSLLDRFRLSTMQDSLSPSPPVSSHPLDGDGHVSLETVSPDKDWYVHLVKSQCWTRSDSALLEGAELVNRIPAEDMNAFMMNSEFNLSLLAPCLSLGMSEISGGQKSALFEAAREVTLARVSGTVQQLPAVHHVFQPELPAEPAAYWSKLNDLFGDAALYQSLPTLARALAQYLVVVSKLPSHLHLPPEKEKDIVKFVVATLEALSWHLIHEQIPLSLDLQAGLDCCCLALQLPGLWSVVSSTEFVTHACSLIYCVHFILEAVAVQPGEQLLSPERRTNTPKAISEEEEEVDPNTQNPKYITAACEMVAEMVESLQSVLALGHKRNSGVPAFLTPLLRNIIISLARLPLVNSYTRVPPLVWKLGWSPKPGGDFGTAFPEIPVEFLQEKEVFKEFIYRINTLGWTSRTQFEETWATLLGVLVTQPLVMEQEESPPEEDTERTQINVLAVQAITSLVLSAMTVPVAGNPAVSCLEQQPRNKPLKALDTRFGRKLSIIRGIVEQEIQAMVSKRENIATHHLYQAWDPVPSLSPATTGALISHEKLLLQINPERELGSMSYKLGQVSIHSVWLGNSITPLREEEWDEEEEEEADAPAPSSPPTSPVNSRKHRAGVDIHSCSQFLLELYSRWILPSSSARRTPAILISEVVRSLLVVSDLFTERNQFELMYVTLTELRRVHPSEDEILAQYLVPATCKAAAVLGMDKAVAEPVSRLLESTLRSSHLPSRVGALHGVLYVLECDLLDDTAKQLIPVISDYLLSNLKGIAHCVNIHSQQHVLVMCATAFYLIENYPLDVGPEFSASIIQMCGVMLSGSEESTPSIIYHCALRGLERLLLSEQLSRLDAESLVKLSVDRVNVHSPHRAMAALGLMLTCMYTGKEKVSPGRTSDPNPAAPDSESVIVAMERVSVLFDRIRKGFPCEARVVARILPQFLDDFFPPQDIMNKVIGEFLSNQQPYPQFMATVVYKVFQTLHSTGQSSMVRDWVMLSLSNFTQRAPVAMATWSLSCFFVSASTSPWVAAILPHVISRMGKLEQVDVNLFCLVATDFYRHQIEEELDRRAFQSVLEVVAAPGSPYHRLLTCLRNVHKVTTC
Numbers stand for hits; 0 = inactive; - = no result shown; ! = not active in a repeat. This excerpt belongs to a sample that is enriched for hits. Rule as the data show it: active = inhibition above about 50%; inactive = the rest.

SMILES	Pf apPOL inh	mHTT-CaM PPI inh
Cc1cccc(-c2cnc(N3CCC(C(=O)Nc4ccc(F)cc4)CC3)nc2)c1	0	100.1
O=C(C1CCC1)N1CCC(Oc2cccc(F)c2)CC1	0	0
O=S(=O)(Nc1ccc(F)cc1F)c1ccc2[nH]c3c(c2c1)CCCC3	0	90.5
COCC1CCN(C(=O)c2cn3ccnc(-c4ccc(F)cc4)c3n2)CC1	0	0
O=C(c1cccnc1)N1CCN(c2ccc([N+](=O)[O-])cc2)CC1	0	0
Cc1cc(C)nc(SC2=CS(=O)(=O)c3ccccc32)n1	0	0
O=[N+]([O-])c1ccc(O)c(/C=C/c2ccc3cccc(O)c3n2)c1	0	60
COc1cccc(NC(=O)N2CCN(C)c3ccccc32)c1	0	53
COc1ccc(Nc2nc(-c3ccc(F)cc3F)cs2)cc1	0	0
CC1=N/C(=C/c2ccc(Br)cc2)C(=O)O1	0	0
O=c1[nH]c(/C=C/c2ccc(Cl)cc2)nc2ccccc12	0	0
COc1ccc(OC)c(NC(=O)C2c3ccccc3C(=O)N3CCc4ccccc4C23)c1 (centres undefined)	0	0
CCOC(=O)c1cnc2nc(C)ccc2c1Nc1ccccc1F	0	0
CCCn1c(=N)c(C(=O)NCC)cc2c(=O)n3cccc(C)c3nc21	0	0
Cc1ccc(/C=C(\C#N)c2nc(-c3ccc(F)cc3)cs2)s1	0	0
COc1ccc(OCC(=O)N2CCc3cn(C)c4cccc(c34)C2)cc1	0	0
Cc1nc(-c2ccncc2)nc2c1CCC(=O)N2CCN(C)C	0	0
CCCOc1ccc(/C=C2\C(=O)ON=C2C)cc1OC	0	78
COc1ccc(C2=C/C(=C\c3ccccc3Cl)C(=O)O2)cc1	0	0
Cc1oc2cc(OCC(=O)OC(C)C)ccc2c(=O)c1-c1ccc(Br)cc1	0	0
CC(C)(C)c1cc(S)cc(C(C)(C)C)c1O	-	0
COc1ccc(CN2CCc3nc(Nc4ccc(F)cc4)ncc3C2)c(OC)c1OC	0	0
CCCCC(=O)N1CCc2c(c(C(=O)NCc3ccc(F)cc3)nn2C)C1	0	0
COc1ccc(-c2c(C)oc3cc(OC(=O)C(C)C)ccc3c2=O)cc1OC	0	84.2
Cc1c(NC(=O)c2ccc(Br)cc2)cccc1-n1cnnn1	0	0
SMILES	Pf apPOL inh	mHTT-CaM PPI inh
COc1ccc(CC(=O)N2CCCC(c3nnc(-c4ccccc4F)s3)C2)cc1OC (centres undefined)	0	0
COCCN(CCOC)S(=O)(=O)c1ccc(C(=O)Nc2ccc3c(c2)OCO3)cc1	0	0
Cc1cc(Cl)ccc1NC(=O)N1CCc2c(nc3cc(-c4ccccc4)[nH]n3c2=O)C1	0	0
Fc1ccc(CN2CCc3nc(Nc4ccc5c(c4)OCCO5)ncc3C2)cc1F	0	53
COc1cccc(CNC(=O)c2cc3n(n2)CCCN(Cc2cccc(C)c2)C3=O)c1OC	0	0
O=C(O)c1ccccc1Nc1cc(N2CCOCC2)c2noc3c2c1C(=O)c1ccccc1-3	0	0
CCCCC(=O)Nc1nc2c(SC)cccc2s1	0	0
O=C(CSc1nnc(-c2ccco2)c(-c2ccco2)n1)Nc1ccc(Cl)cc1Cl	0	85
COc1ccc(NC(=O)N2CCc3nc4cc(-c5ccccc5)[nH]n4c(=O)c3C2)c(OC)c1	0	0
COc1cccc(-c2nc(C3CCN(C(=O)c4ccccc4)CC3)no2)c1	0	0
O=C(CCCc1ccccc1)N1CCCn2nc(-c3cccs3)cc2C1	0	0
CCOc1cc(/C=C2/C(=O)ON=C2C)ccc1OCc1ccc(Cl)cc1	0	0
CCN(CC)c1ccc(/C=C2\N=C(SC)SC2=O)cc1	0	64
CCc1nnc(NC(=O)c2cc(OC)c(OC)c(OC)c2Br)s1	80	0
CCC(CC)C(=O)N1CCc2c(c(C(=O)NCc3ccc(Cl)cc3)nn2C)C1	0	71
Cc1cccc(-n2nnc(C(=O)NC3CCCC3)c2N)c1	0	0
O=C(/C=C/c1ccc(-c2ccccc2)o1)c1cccs1	0	0
COC(=O)[C@H](C(C)C)N(CCc1cn(Cc2ccc(C)cc2)nn1)S(=O)(=O)c1ccccc1Br	0	0
CCOCCCNC(=O)c1cccc(C2CCCN(C(=O)Nc3ccc(CC)cc3)C2)c1 (centres undefined)	0	0
Oc1c(CN2CCN(Cc3ccc4cccnc4c3O)CC2)ccc2cccnc12	0	100
O=C(CN1C(=O)C(c2ccc(Cl)cc2)=NC12CCCCC2)Nc1cccc(F)c1	0	76
CC(C)COc1ccc2c(c1)Sc1ccccc1N2CCN(C)C	0	92.6
COCCNC(=O)N1CCN(CC(=O)c2cccs2)CC1	0	0
CN(C)c1ccc(NC(=O)c2ccc(Cl)cc2)cc1	0	0
CC(=O)NC(c1ccco1)c1cc([N+](=O)[O-])c2cccnc2c1O (centres undefined)	0	100
SMILES	Pf apPOL inh	mHTT-CaM PPI inh
O=c1oc2ccccc2cc1-c1cccc(N=Cc2ccccc2O)c1	0	0
Cc1ccc([N+](=O)[O-])cc1N=Cc1cc2c(cc1[N+](=O)[O-])OCO2	0	0
Oc1ccc(C=Nc2c(-c3ccco3)nc3ccc(Cl)cn23)cc1	0	52
Cc1nc2cc(N3CC(C(=O)Nc4ccc(Br)c(C)c4)CC3=O)ccc2o1 (centres undefined)	0	0
CC(=O)NC(c1ccccc1Cl)c1cc(Cl)c2cccnc2c1O (centres undefined)	0	95
COc1cc2c(cc1OC)C(COc1ccc3c(C)cc(=O)oc3c1)N(C(=O)c1ccc(Cl)cc1)CC2 (centres undefined)	0	0
CC1CCCN(C(=O)c2cc3c(n2C)CCN(Cc2ccccc2)C3)C1 (centres undefined)	0	69
O=C(c1ccc(OCC2CCN(C(=O)C3CCC3)CC2)cc1)N1CCCCC1	0	0
Cc1cc2c(c(=O)o1)C(c1ccc(Cl)c(Cl)c1)C(C#N)=C(N)O2 (centres undefined)	0	0
COc1cccc(N2CCN(C(=O)c3csc(-c4cccnc4)n3)CC2)c1	0	0
CC(=O)Nc1c(C(=O)c2ccc(F)cc2)oc2ccc(Cl)cc12	0	0
COc1ccccc1-c1ncnn1-c1cccc(Cl)c1C	0	0
CN(C)c1cccc(C(=O)N2CCC(CCOCc3ccc(F)cc3)CC2)c1	0	60
Cc1[nH][nH]c(=O)c1C(c1ccc(OCc2ccc(Br)cc2)cc1)c1c(C)[nH][nH]c1=O	0	52
CC12CCC3C(CCC4CCCCC43C)C1CCC2N (centres undefined)	0	100.0
CCOC1=NN(c2ccc([N+](=O)[O-])cc2)C(=O)/C1=C/c1ccccc1OCC	0	0
CCc1noc(-c2cccnc2N2CCCN(C(=O)c3ccc4c(c3)OCO4)CC2)n1	0	0
CC(C)(C)c1ccc(O)c(C(C)(C)C)c1O	0	98
CC1CCN(S(=O)(=O)c2ccc3[nH]c(=O)cc(C(=O)NCc4ccccn4)c3c2)CC1	0	0
Cc1cc(-n2nnc(C(=O)Nc3cccc(F)c3)c2-c2cccnc2)ccc1F	0	0
COCCN1C(=O)c2ccccc2C(C(=O)N(C)c2ccc(C(C)C)cc2)C1c1ccc(F)cc1 (centres undefined)	0	57
O=C(Nc1ncccc1O)c1c(O)c2cccc3c2n(c1=O)CC3	0	52
CCCc1ccc(OCC(O)CN2CCN(c3ccc(OC)cc3)CC2)cc1 (centres undefined)	0	60.9
COc1ccccc1CNC(=O)c1ccc(N2CC3CC(C2)c2cccc(=O)n2C3)c(N)c1 (centres undefined)	0	0
CCCn1ccc2oc(C)c(C(=O)N3CCN(c4cccc(C)c4)CC3)c2c1=O	0	67
COc1cccc(Nc2nc(-c3ccc(OC)c(F)c3)cs2)c1	0	64

Source: PubChem (University of Kansas High Throughput Screening Laboratory)
